Measured values reported in PubChem BioAssay.
“And” between values parts separate entries of the source, which are not always exact repeats. Equal entries are not always repeated. The source made the active and inactive calls.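 How the source made its calls, unless noted: active means normalized viability below 100% at a tested concentration; inactive means the rest.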

Experiments:
[1] = Wnt pathway potentiators raising nuclear beta-catenin – imaging, WNT3A-conditioned medium, mouse C2C12, NPC library, primary screen (AID 1117326; in the data active means nuclear beta-catenin stimulation mostly above about 4.2%, no sharp cut-off; inactive means mostly below about 10%); settings: stronger effect = higher value
[2] = stimulators of insulin release from INS-1E, primary screen, cell-based, 5 mM glucose, NPC library (AID 1117329;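 active means compound raises insulin release from rat beta cells at 5 mM glucose, no numeric limit stated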); settings: rat INS-1E insulin secretion, at 10 µM, stronger effect = higher value
[3] = growth inhibition of GSK3B-pretreated HCT116 cells – cell-based, CellTiter-Glo, 0.2 to 20 µM (AID 1117336;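 active means compounds lowering colon cancer cell viability after pretreatment blocking the GSK3B kinase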); settings: HCT116 viability after GSK3B inhibitor, at 20 µM, stronger effect = higher value
[4] = inhibition of endothelial tube formation, primary screen, imaging, VEGF stimulated, CD31 staining, tube area, NPC library (AID 1117340;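 active means compound that reduces growth-factor-driven endothelial tube area in a mixed cell culture, no cutoff stated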); settings: VEGF-stimulated ADSC/ECFC co-culture, at 10 µM, stronger effect = higher value
[5] = GLP1 release stimulators, primary, NCI-H716, NPC library (AID 1117341;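 active means compound raises GLP1 secretion from the human gut endocrine cells, with no numeric limit stated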); settings: NCI-H716 cells, at 10 µM, stronger effect = higher value
[6] = HCT116 colon cancer cell growth inhibition, primary screen, CellTiter-Glo luminescence, NPC library (AID 1117342;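 active means compounds that lower survival of HCT116 colon cancer cells in the luminescence readout, no numeric limit stated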); settings: at 20 µM (top of the series)
[7] = reduced SW480 viability measured with CellTiter-Glo, NPC library, primary (AID 1117343;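 active means compounds that lower viability of the colon cancer cells in the luminescence readout, with no numeric limit stated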); settings: CellTiter-Glo luminescence; at 20 µM (top of the series) unless noted
[8] = NPC library primary testing for decreased DLD-1 cell viability via CellTiter-Glo (AID 1117346;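 active means compounds that lower survival of DLD-1 colon cancer cells in the luminescence readout, no cutoff given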); settings: DLD-1 viability, CellTiter-Glo luminescence; at 20 µM (top of the series)
[9] = MELAS cybrid and Rieske KO viability enhancers – cell-based, MELAS cybrids, Rieske KO mouse fibroblasts, CellTiter-Glo, primary screen (AID 1508586;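 active means mean z-score across replicates of 1.96 or higher in either the MELAS or the Rieske mutant cell line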;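 further: z relative to plate mean and SD of compound and empty wells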); settings: low glucose
[10] = target: NAD(+) hydrolase SARM1 (Homo sapiens) (UniProt Q6SZW1); test: blocking NAD cleavage by SARM1 SAM-TIR – cell lysate, NAD-Glo luminescence (AID 1508614;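 active means compound whose remaining NAD level is above about 45 nM, limit read from the data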); settings: SAM-TIR HEK293T lysate NADase, at 1 µM, stronger effect = higher value
[11] = target: Mitogen-activated protein kinase 7 (Homo sapiens) (UniProt Q13164); test: Gal4-ERK5 driven luciferase induction – cell-based, HTS, primary screen (AID 1508626;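 active means luciferase signal above three times the same-plate solvent-only control wells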;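 further: luciferase driven by Gal4-ERK5 fusion binding five Gal4 sites before minimal TATA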); settings: HeLa Gal4-ERK5 transactivation, 18 h, at 5 µM, stronger effect = higher value
[12] = compounds altering viability of human ES cells (AID 493140; call rule not given here;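 further: cells exposed to compounds for four days before counting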); settings: human embryonic stem cell survival screen; stronger effect = higher value
[13] = drug combination growth inhibition, ovarian cancer – cell-based, oncology-focused library, rucaparib conditional, profiling panel (AID 1508598); settings: patient-derived ovarian cancer cells, CellTiter-Glo viability, 144 h, stronger effect = lower value
[14] = P. berghei load reduction in hepatocytes – cell-based, HepG2, luciferase luminescence, HepG2 viability, primary screen (AID 624349; in the data active means parasite load remaining mostly below about 12%, no sharp cut-off; inactive means mostly above about 10%;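 further: 100% = mean of DMSO negative control wells on the same plate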); settings: P. berghei liver stage in HepG2, luciferase luminescence, concentration not given here; parasite load remaining: stronger effect = lower value; viability: measured here: HepG2 viability without parasites
[15] = galactose survival enhancers in mitochondrial complex I cybrids – cell-based, galactose medium, ATP luminescence, primary screen (AID 1645843;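 active means z-score of at least 1.8 in each of two replicates, scored against plate mean and spread of sample wells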;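 further: positive z means more ATP and so rescue of galactose-driven cybrid death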); settings: complex I mutant cybrid cells, 72 h, stronger effect = higher value
[16] = MELAS cybrid survival, CellTiter-Glo 48 h, stronger effect = higher value
[17] = Rieske KO mouse fibroblast survival, CellTiter-Glo 72 h

NAD(+) hydrolase SARM1 (Homo sapiens), sequence (Q6SZW1 whole entry, looked up, the tested form may be a part): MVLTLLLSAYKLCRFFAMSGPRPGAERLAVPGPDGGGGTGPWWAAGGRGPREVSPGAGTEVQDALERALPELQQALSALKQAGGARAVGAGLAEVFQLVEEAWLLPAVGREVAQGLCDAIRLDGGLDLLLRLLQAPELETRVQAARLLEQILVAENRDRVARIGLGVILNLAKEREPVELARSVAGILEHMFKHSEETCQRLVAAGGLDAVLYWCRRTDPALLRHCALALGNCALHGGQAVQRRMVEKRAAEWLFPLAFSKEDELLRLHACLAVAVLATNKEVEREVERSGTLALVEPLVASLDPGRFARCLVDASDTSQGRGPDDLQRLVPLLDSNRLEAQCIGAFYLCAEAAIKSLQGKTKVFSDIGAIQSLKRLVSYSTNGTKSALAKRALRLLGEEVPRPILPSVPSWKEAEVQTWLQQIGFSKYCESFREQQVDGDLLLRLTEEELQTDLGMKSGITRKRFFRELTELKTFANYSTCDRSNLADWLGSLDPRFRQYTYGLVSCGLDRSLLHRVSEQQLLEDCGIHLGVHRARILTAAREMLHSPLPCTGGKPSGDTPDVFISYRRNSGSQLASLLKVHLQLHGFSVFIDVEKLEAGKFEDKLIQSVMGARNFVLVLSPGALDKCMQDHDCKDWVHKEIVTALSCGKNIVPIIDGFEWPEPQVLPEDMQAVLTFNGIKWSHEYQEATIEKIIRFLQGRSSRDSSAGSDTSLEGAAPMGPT
Mitogen-activated protein kinase 7 (Homo sapiens), sequence (Q13164 whole entry, looked up, the tested form may be a part): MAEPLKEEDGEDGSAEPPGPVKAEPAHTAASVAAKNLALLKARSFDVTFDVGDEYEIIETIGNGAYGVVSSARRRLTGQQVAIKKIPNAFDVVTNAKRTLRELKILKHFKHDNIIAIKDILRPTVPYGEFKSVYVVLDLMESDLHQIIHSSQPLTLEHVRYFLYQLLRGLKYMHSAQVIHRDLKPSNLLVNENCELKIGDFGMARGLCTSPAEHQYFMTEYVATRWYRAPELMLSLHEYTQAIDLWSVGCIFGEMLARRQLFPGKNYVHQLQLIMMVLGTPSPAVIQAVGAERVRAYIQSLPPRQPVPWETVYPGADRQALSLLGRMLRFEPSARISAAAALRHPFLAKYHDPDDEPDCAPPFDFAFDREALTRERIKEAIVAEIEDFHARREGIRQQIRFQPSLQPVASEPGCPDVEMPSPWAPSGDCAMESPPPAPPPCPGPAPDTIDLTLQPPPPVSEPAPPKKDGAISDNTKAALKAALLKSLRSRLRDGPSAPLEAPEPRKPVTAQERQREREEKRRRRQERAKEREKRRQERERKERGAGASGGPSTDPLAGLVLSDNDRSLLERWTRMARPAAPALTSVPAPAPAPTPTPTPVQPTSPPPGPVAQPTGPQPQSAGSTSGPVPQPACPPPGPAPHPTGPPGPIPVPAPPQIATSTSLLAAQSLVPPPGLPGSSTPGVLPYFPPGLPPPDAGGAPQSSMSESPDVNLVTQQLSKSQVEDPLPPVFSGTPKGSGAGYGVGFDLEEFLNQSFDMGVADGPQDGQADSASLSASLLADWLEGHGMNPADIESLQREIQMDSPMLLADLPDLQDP

Structure (SMILES): NC(=O)C(c1ccccc1)(c1ccccc1)[C@@H]1CCN(CCc2ccc3c(c2)CCO3)C1
- nuclear beta-catenin stimulation ([1]; at 10 µM): 0.1% (inactive)
- nuclear beta-catenin stimulation ([1]; stimulation, at 2 µM): 1.7%
- insulin secretion stimulation [2]: 16% (inactive)
- viability decrease [3]: -129% (inactive)
- tube area decrease [4]: 25.4% (inactive)
- GLP1 secretion stimulation [5]: 0.9% (inactive)
- inhibition of viability [6]: 35.1% (inactive)
- viability decrease (inhibition) [7]: 22.8% (inactive)
- viability decrease (inhibition) [8]: 12.4% (inactive)
- z-score [9, 16]: -1.84 (inactive)
- z-score [9, 17]: -1.37
- remaining NAD [10]: 10 nM (inactive)
- luciferase signal [11]: 108 AU (inactive)

Structure (SMILES): O=C(OCCOCCO)c1ccccc1Nc1cccc(C(F)(F)F)c1
- survival [12]: 2.08 (inactive)
- nuclear beta-catenin stimulation ([1]; at 10 µM): -1.7% (inactive)
- nuclear beta-catenin stimulation ([1]; stimulation, at 2 µM): -0.5%
- insulin secretion stimulation [2]: 0.3% (inactive)
- viability decrease [3]: 79.4% (active)
- tube area decrease [4]: 13.5% (inactive)
- GLP1 secretion stimulation [5]: -1.6% (inactive)
- inhibition of viability [6]: 81.8% (active)
- viability decrease (inhibition) [7]: 54.2% (active)
- viability decrease (inhibition) [8]: 45.7% (inactive)
- z-score [9, 16]: 0.681 (inactive)
- z-score [9, 17]: 0.111

Structure (SMILES): O=C(O)CCCCC(=O)O
- nuclear beta-catenin stimulation ([1]; at 10 µM): 0.3% (inactive)
- nuclear beta-catenin stimulation ([1]; stimulation, at 2 µM): -0.9%
- insulin secretion stimulation [2]: -0.6% (inactive)
- viability decrease [3]: -6.5% (inactive)
- tube area decrease [4]: -7.7% (inactive)
- GLP1 secretion stimulation [5]: 1.4% (inactive)
- inhibition of viability [6]: -4.8% (inactive)
- viability decrease (inhibition) [7]: 25% (inactive)
- viability decrease (inhibition) [8]: 11.8% (inactive)
- remaining NAD [10]: 10 nM (inactive)

Structure (SMILES): O=c1[nH]c(=O)n([C@H]2CCCO2)cc1F
- nuclear beta-catenin stimulation ([1]; at 10 µM): 0.6% (inactive)
- nuclear beta-catenin stimulation ([1]; stimulation, at 2 µM): 0.4%
- insulin secretion stimulation [2]: -1.4% (inactive)
- viability decrease [3]: 6% (inactive)
- tube area decrease [4]: 3.6% (inactive)
- GLP1 secretion stimulation [5]: -1.7% (inactive)
- inhibition of viability [6]: 16% (inactive)
- viability decrease (inhibition) [7]: 13.4% (inactive)
- viability decrease (inhibition) [8]: 11.5% (inactive)
- viability ([13]; at 0.000305 µM, OCI-C5x cells, with rucaparib 10 µM, 100% = cells with rucaparib alone): 106% (inactive)
- viability ([13]; at 0.000305 µM, OCI-C5x cells, without rucaparib): 122% (inactive)
- viability ([13]; at 0.000305 µM, OCI-P5x cells, with rucaparib 20 µM, 100% = cells with rucaparib alone): 115% (inactive)
- viability ([13]; at 0.000305 µM, OCI-P5x cells, without rucaparib): 110% (inactive)
- viability ([13]; at 0.00122 µM, OCI-C5x cells, with rucaparib 10 µM, 100% = cells with rucaparib alone): 119% (inactive)
- viability ([13]; at 0.00122 µM, OCI-C5x cells, without rucaparib): 122% (inactive)
- viability ([13]; at 0.00122 µM, OCI-P5x cells, with rucaparib 20 µM, 100% = cells with rucaparib alone): 106% (inactive)
- viability ([13]; at 0.00122 µM, OCI-P5x cells, without rucaparib): 107% (inactive)
- viability ([13]; at 0.00488 µM, OCI-C5x cells, with rucaparib 10 µM, 100% = cells with rucaparib alone): 103% (inactive)
- viability ([13]; at 0.00488 µM, OCI-C5x cells, without rucaparib): 127% (inactive)
- viability ([13]; at 0.00488 µM, OCI-P5x cells, with rucaparib 20 µM, 100% = cells with rucaparib alone): 96% (active)
- viability ([13]; at 0.00488 µM, OCI-P5x cells, without rucaparib): 106% (inactive)
- viability ([13]; at 0.0195 µM, OCI-C5x cells, with rucaparib 10 µM, 100% = cells with rucaparib alone): 107% (inactive)
- viability ([13]; at 0.0195 µM, OCI-C5x cells, without rucaparib): 121% (inactive)
- viability ([13]; at 0.0195 µM, OCI-P5x cells, with rucaparib 20 µM, 100% = cells with rucaparib alone): 94.8% (active)
- viability ([13]; at 0.0195 µM, OCI-P5x cells, without rucaparib): 99.2% (active)
- viability ([13]; at 0.0781 µM, OCI-C5x cells, with rucaparib 10 µM, 100% = cells with rucaparib alone): 104% (inactive)
- viability ([13]; at 0.0781 µM, OCI-C5x cells, without rucaparib): 112% (inactive)
- viability ([13]; at 0.0781 µM, OCI-P5x cells, with rucaparib 20 µM, 100% = cells with rucaparib alone): 106% (inactive)
- viability ([13]; at 0.0781 µM, OCI-P5x cells, without rucaparib): 107% (inactive)
- viability ([13]; at 0.313 µM, OCI-C5x cells, with rucaparib 10 µM, 100% = cells with rucaparib alone): 31.7% (active)
- viability ([13]; at 0.313 µM, OCI-C5x cells, without rucaparib): 24.1% (active)
- viability ([13]; at 0.313 µM, OCI-P5x cells, with rucaparib 20 µM, 100% = cells with rucaparib alone): 47.7% (active)
- viability ([13]; at 0.313 µM, OCI-P5x cells, without rucaparib): 16.2% (active)
- viability ([13]; at 1.25 µM, OCI-C5x cells, with rucaparib 10 µM, 100% = cells with rucaparib alone): 110% (inactive)
- viability ([13]; at 1.25 µM, OCI-C5x cells, without rucaparib): 115% (inactive)
- viability ([13]; at 1.25 µM, OCI-P5x cells, with rucaparib 20 µM, 100% = cells with rucaparib alone): 97.8% (active)
- viability ([13]; at 1.25 µM, OCI-P5x cells, without rucaparib): 97.2% (active)
- viability ([13]; at 5 µM, OCI-C5x cells, with rucaparib 10 µM, 100% = cells with rucaparib alone): 133% (inactive)
- viability ([13]; at 5 µM, OCI-C5x cells, without rucaparib): 111% (inactive)
- viability ([13]; at 5 µM, OCI-P5x cells, with rucaparib 20 µM, 100% = cells with rucaparib alone): 87.8% (active)
- viability ([13]; at 5 µM, OCI-P5x cells, without rucaparib): 94.3% (active)

Structure (SMILES): NCCNCCNCCNCCN
- nuclear beta-catenin stimulation ([1]; at 10 µM): -1.7% (inactive)
- nuclear beta-catenin stimulation ([1]; stimulation, at 2 µM): -1.3%
- insulin secretion stimulation [2]: 4.1% (inactive)
- viability decrease [3]: -0.2% (inactive)
- tube area decrease [4]: -4.2% (inactive)
- GLP1 secretion stimulation [5]: -2.1% (inactive)
- inhibition of viability [6]: 16% (inactive)
- viability decrease (inhibition) [7]: 17.8% (inactive)
- viability decrease (inhibition) [8]: 4.2% (inactive)
- z-score [9, 16]: -0.618 (inactive)
- z-score [9, 17]: 0.462

Structure (SMILES): CCN(CC)C(=O)Nc1ccc(OCC(O)CNC(C)(C)C)c(C(C)=O)c1 (stereo unspecified)
- nuclear beta-catenin stimulation ([1]; at 10 µM): -1.9% (inactive)
- nuclear beta-catenin stimulation ([1]; stimulation, at 2 µM): -0.3%
- insulin secretion stimulation [2]: 9.4% (inactive)
- viability decrease [3]: 0.3% (inactive)
- tube area decrease [4]: -7.8% (inactive)
- GLP1 secretion stimulation [5]: -4.8% (inactive)
- inhibition of viability [6]: 12% (inactive)
- viability decrease (inhibition) [7]: 4.9% (inactive)
- viability decrease (inhibition) [8]: -3.6% (inactive)
- z-score [9, 16]: 1.68 (inactive)
- z-score [9, 17]: 0.098

Structure (SMILES): O=C(CCCl)NCCc1ccccc1
- nuclear beta-catenin stimulation ([1]; at 10 µM): -0.5% (inactive)
- nuclear beta-catenin stimulation ([1]; stimulation, at 2 µM): 0.2%
- insulin secretion stimulation [2]: 1.5% (inactive)
- viability decrease [3]: -9.9% (inactive)
- tube area decrease [4]: -1.9% (inactive)
- GLP1 secretion stimulation [5]: -1.9% (inactive)
- inhibition of viability [6]: -2.8% (inactive)
- viability decrease (inhibition) [7]: -1.5% (inactive)
- viability decrease (inhibition) [8]: -7.5% (active)
- remaining NAD [10]: 10 nM (inactive)

Structure (SMILES): O=C1NCN(c2ccccc2)C12CCN(CCCC(c1ccc(F)cc1)c1ccc(F)cc1)CC2
- survival [12]: 0.417 (inactive)
- parasite load remaining [14]: 45.3% (inactive) and 31.6% (inactive)
- viability [14]: 89.8% and 100%
- nuclear beta-catenin stimulation ([1]; at 10 µM): 31.6% (inactive)
- nuclear beta-catenin stimulation ([1]; stimulation, at 2 µM): 2.1%
- insulin secretion stimulation [2]: 2.5% (inactive)
- viability decrease [3]: 99.7% (active)
- tube area decrease [4]: 109% (active)
- GLP1 secretion stimulation [5]: -0.5% (inactive)
- inhibition of viability [6]: 99.6% (active)
- viability decrease (inhibition) [7]: 103% (active)
- viability decrease (inhibition) [8]: 102% (active)
- z-score [9, 16]: -1.7 (inactive) and 0.321 (inactive)
- z-score [9, 17]: 0.391 and -0.284
- z-score [15]: -0.995 (inactive) and -1.48 (inactive)

Structure (SMILES): CCOCCn1c(N2CCCN(C)CC2)nc2ccccc21
- nuclear beta-catenin stimulation ([1]; at 10 µM): -1.8% (inactive)
- nuclear beta-catenin stimulation ([1]; stimulation, at 2 µM): 1%
- insulin secretion stimulation [2]: 4.3% (inactive)
- viability decrease [3]: -10.6% (inactive)
- tube area decrease [4]: 3.4% (inactive)
- GLP1 secretion stimulation [5]: -2.3% (inactive)
- inhibition of viability [6]: 8.5% (inactive)
- viability decrease (inhibition) [7]: 6% (inactive)
- viability decrease (inhibition) [8]: -4.3% (inactive)
- z-score [9, 16]: 0.35 (inactive)
- z-score [9, 17]: -0.184

Structure (SMILES): CCOC(=O)[C@@](C)(N)Cc1ccc(O)c(O)c1
- nuclear beta-catenin stimulation ([1]; at 10 µM): 0.6% (inactive)
- nuclear beta-catenin stimulation ([1]; stimulation, at 2 µM): -0.5%
- insulin secretion stimulation [2]: 2.8% (inactive)
- viability decrease [3]: 37.5% (inactive)
- tube area decrease [4]: -1.8% (inactive)
- GLP1 secretion stimulation [5]: -2.3% (inactive)
- inhibition of viability [6]: 20% (inactive)
- viability decrease (inhibition) [7]: 65% (active)
- viability decrease (inhibition) [8]: 17.2% (inactive)
- z-score [9, 16]: -1.64 (inactive)
- z-score [9, 17]: -0.614
- luciferase signal [11]: 92 AU (inactive)
